The text below walks through data of PubChem BioAssay (Tox21).

A short description of assay [1]: qHTS assay to identify small molecule antagonists of the sonic hedgehog signaling (Shh) pathway (AID 1259369; calls by dose curve; further: nearly all actives have a fitted effect of over 45% in size; further: potency means the concentration at half of the fitted maximal effect). The method in brief: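 NIH/3T3 stable Gli1-Luc clone, 2,000 cells/well, 4hr settle; cpd + conditioned medium 24hr; Luc reagent 30min RT; luminescence.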
The target of assay [2] is Estrogen receptor beta (Homo sapiens) (UniProt Q92731). Briefly: qHTS assay to identify small molecule agonists of the estrogen receptor beta (ER-beta) signaling pathway (AID 1259377; active means well fitted activation curve with a large enough effect in the signal ratio in the repeat runs, not every such curve was filed as active; the % refers to the signal ratio). In outline: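 Agonist mode cell assay in GripTite HEK293T cells expressing an ER-beta fusion that drives beta-lactamase from an Upstream Activator Sequence; 16 hr compound exposure at 37C, then 2 h LiveBLAzer B/G FRET substrate at room temperature, fluorescence read-out.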
Sequence of Estrogen receptor beta (Homo sapiens) (Q92731 whole entry, looked up, the tested form may be a part): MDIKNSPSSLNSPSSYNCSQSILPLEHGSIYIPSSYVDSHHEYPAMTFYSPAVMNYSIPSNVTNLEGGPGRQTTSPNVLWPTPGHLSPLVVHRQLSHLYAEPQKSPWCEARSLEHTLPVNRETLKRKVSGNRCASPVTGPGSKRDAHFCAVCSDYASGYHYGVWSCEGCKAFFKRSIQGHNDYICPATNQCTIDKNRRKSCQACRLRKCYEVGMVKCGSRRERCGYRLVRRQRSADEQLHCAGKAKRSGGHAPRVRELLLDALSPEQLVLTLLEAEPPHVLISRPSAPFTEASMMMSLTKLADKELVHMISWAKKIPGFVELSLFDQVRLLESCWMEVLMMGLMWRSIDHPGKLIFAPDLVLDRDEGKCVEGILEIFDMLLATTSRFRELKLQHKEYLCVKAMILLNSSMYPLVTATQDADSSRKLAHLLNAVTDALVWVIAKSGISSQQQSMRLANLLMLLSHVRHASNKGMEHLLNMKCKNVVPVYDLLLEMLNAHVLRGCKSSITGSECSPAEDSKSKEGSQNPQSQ

The target is the same in assay [3]. Briefly: qHTS assay to identify small molecule antagonists of the estrogen receptor beta (ER-beta) signaling pathway (AID 1259378; active means well fitted inhibition curve with a large enough effect in the signal ratio in the repeat runs, not every such curve was filed as active; the % refers to the signal ratio). In outline:
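ER-beta-UAS-bla HEK293T cells in 2% charcoal-stripped FBS medium treated with compound plus 1nM final 17-beta-estradiol for 16 hr at 37C. Beta-lactamase reporter read by FRET substrate fluorescence after 2 hours at room temperature.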

Assay [4] can be described thus: qHTS assay to identify small molecule agonists of the androgen receptor (AR) signaling pathway in the presence of an antagonist - cell viability counter screen (AID 1259379).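 Further: MDA-kb2 human breast cancer cells carrying an MMTV luciferase reporter; series mostly up to about 92 µM; nearly all actives have a fitted effect of over 25% in size.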 The method in brief: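 MDA-kb2 viability measured by CellTiter-Fluor fluorescence in the same wells as the luciferase signal; nilutamide 3.0uM final; 15-point compound titration; 16 hr at 37C.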

Assay [5] in a line: qHTS assay to identify small molecule agonists of the estrogen receptor beta (ER-beta) signaling pathway - cell viability counter screen (AID 1259380). Further: nearly all actives have a fitted effect of over 30% in size. In outline: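 Measured: luminescence from CellTiter-Glo after 30 min at room temperature, added to wells already read for the LiveBLAzer FRET reporter (2 hr substrate); ER-beta-UAS-bla HEK293T cells had 16 hr compound treatment at 37C, 5% CO2.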

Assay [6] deals with Androgen receptor (Homo sapiens) (UniProt P10275). As to the kind of experiment: qHTS assay to identify small molecule agonists of the androgen receptor (AR) signaling pathway in the presence of an antagonist (AID 1259381; calls by dose curve; further: nearly all actives have a fitted effect of over 15% in size). The method in brief: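 Luminescent ONE-Glo read, 30min at room temperature, follows 16hr compound exposure (15 concentrations) of MDA-kb2 cells at 37C, 0% CO2, with nilutamide added at 3.0uM final.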
Sequence of Androgen receptor (Homo sapiens) (P10275 whole entry, looked up): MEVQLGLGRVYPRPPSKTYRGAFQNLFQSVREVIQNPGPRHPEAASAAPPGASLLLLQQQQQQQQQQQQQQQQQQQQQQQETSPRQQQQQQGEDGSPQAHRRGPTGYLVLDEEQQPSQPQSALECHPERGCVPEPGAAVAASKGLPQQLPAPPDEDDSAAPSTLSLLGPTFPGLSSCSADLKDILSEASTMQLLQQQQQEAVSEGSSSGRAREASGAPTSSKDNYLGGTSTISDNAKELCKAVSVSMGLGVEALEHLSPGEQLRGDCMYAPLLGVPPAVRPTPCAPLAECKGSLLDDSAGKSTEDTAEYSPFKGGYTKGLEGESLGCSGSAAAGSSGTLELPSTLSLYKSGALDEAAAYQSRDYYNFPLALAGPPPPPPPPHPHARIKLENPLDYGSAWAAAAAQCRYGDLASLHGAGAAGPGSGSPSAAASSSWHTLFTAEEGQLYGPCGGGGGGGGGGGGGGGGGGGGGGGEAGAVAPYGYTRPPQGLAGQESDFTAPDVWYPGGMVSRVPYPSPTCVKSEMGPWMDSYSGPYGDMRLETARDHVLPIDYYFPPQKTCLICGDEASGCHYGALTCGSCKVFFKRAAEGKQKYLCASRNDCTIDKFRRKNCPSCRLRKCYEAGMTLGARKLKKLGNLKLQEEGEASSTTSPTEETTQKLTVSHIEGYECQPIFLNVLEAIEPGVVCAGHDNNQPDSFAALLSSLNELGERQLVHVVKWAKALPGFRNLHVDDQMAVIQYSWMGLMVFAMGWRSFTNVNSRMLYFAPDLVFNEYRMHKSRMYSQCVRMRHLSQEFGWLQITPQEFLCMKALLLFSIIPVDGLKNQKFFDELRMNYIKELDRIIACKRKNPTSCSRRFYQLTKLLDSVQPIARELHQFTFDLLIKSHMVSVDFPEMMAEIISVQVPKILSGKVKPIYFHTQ

Assay [7] is described as follows: qHTS assay to identify small molecule antagonists of the estrogen receptor beta (ER-beta) signaling pathway - cell viability counter screen (AID 1259382). Further: series mostly up to about 92 µM; nearly all actives have a fitted effect of over 55% in size. The method in brief: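 Readout: luminescence, CellTiter-Glo, same wells as bla assay. System: ER-beta-UAS-bla GripTite HEK293T, 2% charcoal-stripped FBS. Exposure: compounds plus 1nM 17-beta-estradiol, 16 hr, 37C.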

The nature of assay [8]: qHTS assay to identify small molecule agonists or antagonists of the thyroid stimulating hormone receptor (TSHR) signaling pathway - wild type cell line counter screen (AID 1259384; calls by dose curve). The method in brief:
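Wild-type Hek293 cells, 800/well, 18 h at 37C, then compound with Ro20-1724 for 30 min RT. cAMP by HTRF (cAMP-d2/anti-cAMP cryptate), 1 h RT, fluorescence read. 15 concentrations, triplicates.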

Assay [9] is described as follows: qHTS assay to identify small molecule agonists of the estrogen receptor alpha (ER-alpha) signaling pathway in the presence of an antagonist - cell viability counter screen (AID 1259386).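 Further: series mostly up to about 92 µM; cells exposed to compounds for 22 h at 37 °C before the viability read; nearly all actives have a fitted effect of over 30% in size.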 In outline: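 The test measures whether compounds kill ER-alpha reporter cells (VM7Luc4E2) under antagonist co-treatment (ICI-182,780, 10.0nM). Fluorescence from CellTiter-Fluor is read after a 22hr exposure.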

Assay [10] can be described thus: qHTS assay to identify small molecule antagonists of the progesterone receptor (PR) signaling pathway - cell viability counter screen (AID 1346798). Further: series mostly up to about 92 µM; nearly all actives have a fitted effect of over 50% in size. In outline: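 Counter screen for cytotoxicity: viability of PR-UAS-bla HEK293T cells was measured with CellTiter-Glo luminescence following 16 hr compound exposure in the presence of R5020.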
Assay [11] is described as follows: qHTS assay to identify small molecule agonists of the progesterone receptor (PR) signaling pathway - cell viability counter screen (AID 1346799; calls by dose curve; further: nearly all actives have a fitted effect of over 45% in size). The method in brief: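 Cells (PR-UAS-bla HEK293T) are plated at 3,000/well in 2% charcoal-stripped FBS medium, rested 6 hr, dosed and incubated 16 hr at 37C. CellTiter-Glo is then added and luminescence measured after 30 min at room temperature.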

A short description of assay [12]: qHTS assay to identify small molecule antagonists of the TGF-beta/Smad signaling pathway - cell viability counter screen (AID 1346824). Further: nearly all actives have a fitted effect of over 50% in size. In outline:
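SBE-bla HEK 293T cells, incubated overnight, then compound plus 0.25 ng/mL TGF-beta1 (stock added) for 5 hr at 37 C. Viability was read in the same wells by CellTiter-Glo luminescence after 30 min at room temperature.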

A short description of assay [13]: qHTS assay to identify small molecule agonists of the TGF-beta/Smad signaling pathway - cell viability counter screen (AID 1346829). Further: top concentration of the series differs between compounds; nearly all actives have a fitted effect of over 45% in size. The method in brief:
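Compound-treated SBE-bla HEK 293T cells (5 hr, 37 C) were assessed for viability with CellTiter-Glo in parallel with the reporter read.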

A short description of assay [14]: qHTS assay to identify small molecule agonists of the TGF-beta/Smad signaling pathway (AID 1346859; active means well fitted activation curve with a large enough effect in the signal ratio in the repeat runs, not every such curve was filed as active; the % refers to the signal ratio; further: series mostly up to about 77 µM). In outline:
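Reporter line: HEK 293T with stably integrated SBE-controlled beta-lactamase. Compound exposure lasts 5 hr at 37 C and 5% CO2; substrate loading follows for 2 hr at room temperature, with emission read at 460 and 530 nm.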

For assay [15], the target named is Thyrotropin-releasing hormone receptor (Homo sapiens) (UniProt P34981). Briefly: qHTS assay to identify small molecule antagonists of the thyrotropin-releasing hormone receptor (TRHR) signaling pathway (AID 1346877; active means well fitted inhibition curve with a large enough effect in the repeat runs, not every such curve was filed as active; further: series mostly up to about 51 µM). The method in brief: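 Overnight-plated (18 h, 37 °C) HEK293 cells expressing TRHR were dye-loaded 2 h, treated with compound, then stimulated with TRH at 1 nM final. Fluorescence intensity was captured every second for 3 min.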
Sequence of Thyrotropin-releasing hormone receptor (Homo sapiens) (P34981 whole entry, looked up): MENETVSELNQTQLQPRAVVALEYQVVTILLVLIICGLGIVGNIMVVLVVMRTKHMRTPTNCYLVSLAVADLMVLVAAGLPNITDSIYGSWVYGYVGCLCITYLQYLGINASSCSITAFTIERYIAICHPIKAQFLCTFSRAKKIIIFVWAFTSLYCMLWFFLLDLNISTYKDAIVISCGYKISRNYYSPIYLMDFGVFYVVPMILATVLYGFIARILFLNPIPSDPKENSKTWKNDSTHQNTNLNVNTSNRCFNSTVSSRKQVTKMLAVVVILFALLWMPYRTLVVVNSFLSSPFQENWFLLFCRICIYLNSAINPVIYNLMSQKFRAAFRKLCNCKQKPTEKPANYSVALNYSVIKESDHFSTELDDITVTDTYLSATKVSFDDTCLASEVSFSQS

For assay [16] the target is unchanged. As to the kind of experiment: qHTS assay to identify small molecule agonists of the thyrotropin-releasing hormone receptor (TRHR) signaling pathway (AID 1346891; calls by dose curve;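 further: HEK293 cells expressing TRHR with calcium dye readout; series mostly up to about 58 µM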). In outline:
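Cells: TRHR-Hek293, seeded and incubated 18 h. Dye loading: 2 h at 37 °C. Compound added from DMSO stock by pin tool. Read-out: kinetic calcium fluorescence over 3 min.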

For assay [17], the target named is Estrogen receptor (Homo sapiens) (UniProt P03372). Briefly: qHTS assay to identify small molecule agonists of the estrogen receptor alpha (ER-alpha) signaling pathway in the presence of an antagonist (AID 1259383; calls by dose curve; further: top concentration of the series differs between compounds; nearly all actives have a fitted effect of over 15% in size). The method in brief: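 Quantitative HTS confirmation: compounds titrated at 15 concentrations onto estrogen-deprived VM7Luc4E2 cells carrying a four-ERE luciferase construct, with ICI-182,780 present at 10.0nM final. Signal is luminescence after 22hr exposure.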
Sequence of Estrogen receptor (Homo sapiens) (P03372 whole entry, looked up): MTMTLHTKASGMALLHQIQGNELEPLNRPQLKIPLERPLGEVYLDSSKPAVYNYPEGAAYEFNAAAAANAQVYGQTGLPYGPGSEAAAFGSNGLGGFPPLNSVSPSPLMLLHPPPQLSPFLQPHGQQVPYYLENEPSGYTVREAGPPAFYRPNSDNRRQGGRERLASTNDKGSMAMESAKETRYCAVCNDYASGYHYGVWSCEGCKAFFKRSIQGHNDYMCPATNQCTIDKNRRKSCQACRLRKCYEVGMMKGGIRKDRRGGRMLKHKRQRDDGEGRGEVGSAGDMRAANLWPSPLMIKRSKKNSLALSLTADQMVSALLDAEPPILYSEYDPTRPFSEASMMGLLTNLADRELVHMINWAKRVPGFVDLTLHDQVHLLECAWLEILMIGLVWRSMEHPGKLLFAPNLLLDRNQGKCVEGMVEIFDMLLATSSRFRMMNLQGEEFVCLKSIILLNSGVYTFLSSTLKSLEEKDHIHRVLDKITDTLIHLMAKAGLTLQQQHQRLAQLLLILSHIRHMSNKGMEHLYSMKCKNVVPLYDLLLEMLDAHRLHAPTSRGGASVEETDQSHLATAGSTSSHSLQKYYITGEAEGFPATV

The target in assay [18] is Progesterone receptor (Homo sapiens) (UniProt P06401). As to the kind of experiment: qHTS assay to identify small molecule agonists of the progesterone receptor (PR) signaling pathway (AID 1346784; calls by dose curve; further: nearly all actives have a fitted effect of over 30% in size). In outline: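 Cells (PR-UAS-bla HEK 293T, GripTite) were plated in assay medium containing 2% charcoal-stripped FBS and incubated 6 hr. Test compounds in DMSO were added for 16 hr at 37C. FRET substrate was then loaded for 2 hr at room temperature before fluorescence reading.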
Sequence of Progesterone receptor (Homo sapiens) (P06401 whole entry, looked up): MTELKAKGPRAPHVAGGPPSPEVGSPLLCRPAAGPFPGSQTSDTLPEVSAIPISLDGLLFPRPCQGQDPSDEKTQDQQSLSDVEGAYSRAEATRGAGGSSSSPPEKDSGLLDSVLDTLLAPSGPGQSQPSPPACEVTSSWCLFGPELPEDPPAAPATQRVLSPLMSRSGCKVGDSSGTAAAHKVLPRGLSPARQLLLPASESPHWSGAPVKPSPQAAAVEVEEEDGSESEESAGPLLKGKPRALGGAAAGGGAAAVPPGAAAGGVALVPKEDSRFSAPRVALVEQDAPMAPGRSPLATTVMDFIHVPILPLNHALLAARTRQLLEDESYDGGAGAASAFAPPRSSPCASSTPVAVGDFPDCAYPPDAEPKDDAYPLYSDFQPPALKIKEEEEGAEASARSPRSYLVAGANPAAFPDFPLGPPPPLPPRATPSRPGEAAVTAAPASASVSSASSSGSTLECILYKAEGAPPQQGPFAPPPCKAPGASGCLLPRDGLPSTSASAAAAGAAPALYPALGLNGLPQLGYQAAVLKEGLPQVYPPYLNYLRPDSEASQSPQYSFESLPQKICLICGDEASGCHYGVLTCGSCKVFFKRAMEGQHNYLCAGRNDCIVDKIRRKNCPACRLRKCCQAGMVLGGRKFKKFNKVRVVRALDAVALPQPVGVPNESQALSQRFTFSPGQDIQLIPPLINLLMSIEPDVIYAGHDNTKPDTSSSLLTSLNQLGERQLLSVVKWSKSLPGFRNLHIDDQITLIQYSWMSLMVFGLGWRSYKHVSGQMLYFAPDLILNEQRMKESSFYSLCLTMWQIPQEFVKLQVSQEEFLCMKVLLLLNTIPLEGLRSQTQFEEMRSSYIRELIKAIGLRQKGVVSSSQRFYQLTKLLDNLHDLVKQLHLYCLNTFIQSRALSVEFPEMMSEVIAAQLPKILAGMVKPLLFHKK

For assay [19] the target is unchanged. As to the kind of experiment: qHTS assay to identify small molecule antagonists of the progesterone receptor (PR) signaling pathway (AID 1346795; active means well fitted inhibition curve with a large enough effect in the signal ratio in the repeat runs, not every such curve was filed as active; the % refers to the signal ratio). The method in brief: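 Antagonist mode: compounds tested against 1 nM (final) promegestone stimulation in HEK293T cells expressing PR-UAS-bla reporter, 16 hr at 37C, 5% CO2; beta-lactamase activity detected via B/G FRET substrate after 2 hr at room temperature.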

The target of assay [20] is Thyrotropin receptor (Homo sapiens) (UniProt P16473). Briefly: qHTS assay to identify small molecule antagonists of the thyroid stimulating hormone receptor (TSHR) signaling pathway (AID 1259385; calls by dose curve; further: nearly all actives have a fitted effect of over 20% in size). The method in brief:
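TSHR-HEK293 cells (800/well) plated 18 h, then compounds with Ro20-1724 and TSH at 1.5 ng/mL final, 30 min at room temperature. cAMP quantified by HTRF (cAMP-d2/anti-cAMP-cryptate, 1 h); 15 concentrations in triplicate.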

Inconclusive results are not listed. Activity calls are given as the source filed them. Unless noted, the call rests on the fitted dose curve; in most records, active means well fitted curve in the direction sought with a large enough effect in the repeat runs; inconclusive means weak or mixed curves; inactive means no such curve, though single readings can be large; an effect the other way counts as inactive or inconclusive.

Sequence of Thyrotropin receptor (Homo sapiens) (P16473 whole entry, looked up): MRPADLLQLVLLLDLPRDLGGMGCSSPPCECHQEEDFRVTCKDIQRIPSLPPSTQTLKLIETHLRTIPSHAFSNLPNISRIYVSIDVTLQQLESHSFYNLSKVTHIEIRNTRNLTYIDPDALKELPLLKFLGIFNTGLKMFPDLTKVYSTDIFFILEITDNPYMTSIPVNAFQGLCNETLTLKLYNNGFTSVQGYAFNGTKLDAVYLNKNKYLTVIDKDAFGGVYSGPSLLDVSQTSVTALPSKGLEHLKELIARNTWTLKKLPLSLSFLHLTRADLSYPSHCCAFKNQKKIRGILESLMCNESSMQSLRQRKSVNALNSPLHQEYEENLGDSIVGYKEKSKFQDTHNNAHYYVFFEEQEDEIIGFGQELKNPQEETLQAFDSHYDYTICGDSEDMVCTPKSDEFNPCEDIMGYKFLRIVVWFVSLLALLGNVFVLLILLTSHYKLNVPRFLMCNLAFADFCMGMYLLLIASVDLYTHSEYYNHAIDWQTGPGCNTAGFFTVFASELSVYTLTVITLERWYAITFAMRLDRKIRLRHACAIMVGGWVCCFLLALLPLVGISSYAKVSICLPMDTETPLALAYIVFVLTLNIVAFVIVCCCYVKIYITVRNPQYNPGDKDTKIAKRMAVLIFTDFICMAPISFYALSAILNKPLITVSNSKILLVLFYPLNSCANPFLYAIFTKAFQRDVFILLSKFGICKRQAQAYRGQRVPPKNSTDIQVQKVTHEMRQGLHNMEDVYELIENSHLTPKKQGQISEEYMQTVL

As for `OC(CCN1CCCC1)(c1ccccc1)C1CCCCC1` (stereo not drawn), the Potency in [1] was 8.41 µM (active). In addition, the Potency entry in [2], in assay [3], in assay [4], in assay [5], in [6] and in assay [7] was “inactive” in each case. For the same compound, the Potency entry in assay [9], in assay [10], in assay [11], in assay [12], in [13] and in [14] was “inactive” throughout. Besides, the Potency entry in [16] was “inactive”. The call in assay [8] and in assay [15] was inactive.
With `CC[N+](CC)(CCNC(=O)C(=O)NCC[N+](CC)(CC)Cc1ccccc1Cl)Cc1ccccc1Cl`, the Potency result in [1], in assay [2], in assay [3], in assay [4], in assay [5] and in assay [7] was “inactive” each time. Moreover, the Potency result in assay [17], in assay [9], in assay [18], in assay [19], in assay [10] and in assay [11] was “inactive” each time. In addition, the Potency result in assay [12], in [13], in [14] and in [16] was “inactive” in each case. Besides, in assay [15], the compound was classed as inactive.
Turning to `O=C(Cn1ccnc1[N+](=O)[O-])NCCO`, the Potency result in assay [1], in [2], in assay [3], in [4], in assay [5] and in assay [6] was “inactive” in each case. Further, the Potency entry in [7], in assay [17], in assay [20], in assay [9], in assay [18] and in assay [19] was “inactive” each time. Further, the Potency entry in [10], in [11], in assay [12], in [13], in assay [14] and in assay [16] was “inactive” throughout. For the same compound, the compound was classed as inactive in [8] and in [15].
With `COc1ncnc(NS(=O)(=O)c2ccc(N)cc2)c1OC`, the Potency result in assay [1], in [2], in [3], in assay [4], in assay [5] and in [7] was “inactive” throughout. Besides, the Potency entry in [17], in assay [9], in [18], in [19], in assay [10] and in assay [12] was “inactive” in each case. Further, the Potency entry in assay [13], in assay [14] and in assay [16] was “inactive” throughout. Further, the call in [15] was inactive.
For the compound `Cc1ccc(C(C)(C)O)cc1`, the Potency result in [1], in assay [2], in assay [3], in assay [4], in [5] and in assay [7] was “inactive” in each case. For the same compound, the Potency entry in assay [17], in assay [20], in assay [9], in [18], in assay [10] and in [11] was “inactive” throughout. Moreover, the Potency entry in assay [12], in assay [13], in [14] and in assay [16] was “inactive” throughout. For the same compound, the call in assay [8] and in assay [15] was inactive.
As to `C=C(C)C(=O)OCCCCCCCCCCCCC`, the Potency entry in assay [1], in assay [2], in assay [3], in [4], in assay [5] and in [7] was “inactive” in each case. Besides, the Potency entry in [17], in assay [9], in assay [18], in assay [19], in [10] and in [11] was “inactive” in each case. For the same compound, the Potency result in assay [12], in [14] and in assay [16] was “inactive” in each case. In addition, the call in [8] and in [15] was inactive.
In the case of `O=C1CCCCCCCCCCOCCCCO1`, the Potency result in assay [1], in assay [2], in assay [3], in assay [4], in [5] and in assay [7] was “inactive” throughout. Further, the Potency entry in assay [20], in [9], in assay [18], in [19], in assay [10] and in assay [11] was “inactive” in each case. Further, the Potency entry in assay [12], in assay [13] and in [16] was “inactive” each time. Further, the compound was classed as inactive in assay [8] and in assay [15].
Take `CN1C(=O)OC(C)(C)C1=O`: the Potency result in assay [1], in assay [2], in assay [3], in assay [4], in [5] and in assay [7] was “inactive” throughout. Further, the Potency entry in assay [17], in assay [9], in assay [18], in assay [19], in [10] and in assay [11] was “inactive” in each case. Also, the Potency result in [12], in assay [13], in assay [14] and in assay [16] was “inactive” throughout. In addition, the call in assay [15] was inactive.
